Test results published in paper PMC4336329 (PLoS ONE, 2015).
In all, about 310,000 compounds went through this assay and about 14,000 (4.5%) showed an effect of 50% or more. Effects have a minus sign here. The full list was thinned out, with strong results kept by preference.

target: human ether-à-go-go-related gene (hERG) potassium channel (human, UniProt Q12809); assay: primary screen, population patch clamp on CHO cells stably expressing hERG; higher = less effect of the substance
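Note: peak tail current of the secondary pulse compared with the same well before compound.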

Chain of human ether-à-go-go-related gene (hERG) potassium channel (Q12809 whole entry, looked up): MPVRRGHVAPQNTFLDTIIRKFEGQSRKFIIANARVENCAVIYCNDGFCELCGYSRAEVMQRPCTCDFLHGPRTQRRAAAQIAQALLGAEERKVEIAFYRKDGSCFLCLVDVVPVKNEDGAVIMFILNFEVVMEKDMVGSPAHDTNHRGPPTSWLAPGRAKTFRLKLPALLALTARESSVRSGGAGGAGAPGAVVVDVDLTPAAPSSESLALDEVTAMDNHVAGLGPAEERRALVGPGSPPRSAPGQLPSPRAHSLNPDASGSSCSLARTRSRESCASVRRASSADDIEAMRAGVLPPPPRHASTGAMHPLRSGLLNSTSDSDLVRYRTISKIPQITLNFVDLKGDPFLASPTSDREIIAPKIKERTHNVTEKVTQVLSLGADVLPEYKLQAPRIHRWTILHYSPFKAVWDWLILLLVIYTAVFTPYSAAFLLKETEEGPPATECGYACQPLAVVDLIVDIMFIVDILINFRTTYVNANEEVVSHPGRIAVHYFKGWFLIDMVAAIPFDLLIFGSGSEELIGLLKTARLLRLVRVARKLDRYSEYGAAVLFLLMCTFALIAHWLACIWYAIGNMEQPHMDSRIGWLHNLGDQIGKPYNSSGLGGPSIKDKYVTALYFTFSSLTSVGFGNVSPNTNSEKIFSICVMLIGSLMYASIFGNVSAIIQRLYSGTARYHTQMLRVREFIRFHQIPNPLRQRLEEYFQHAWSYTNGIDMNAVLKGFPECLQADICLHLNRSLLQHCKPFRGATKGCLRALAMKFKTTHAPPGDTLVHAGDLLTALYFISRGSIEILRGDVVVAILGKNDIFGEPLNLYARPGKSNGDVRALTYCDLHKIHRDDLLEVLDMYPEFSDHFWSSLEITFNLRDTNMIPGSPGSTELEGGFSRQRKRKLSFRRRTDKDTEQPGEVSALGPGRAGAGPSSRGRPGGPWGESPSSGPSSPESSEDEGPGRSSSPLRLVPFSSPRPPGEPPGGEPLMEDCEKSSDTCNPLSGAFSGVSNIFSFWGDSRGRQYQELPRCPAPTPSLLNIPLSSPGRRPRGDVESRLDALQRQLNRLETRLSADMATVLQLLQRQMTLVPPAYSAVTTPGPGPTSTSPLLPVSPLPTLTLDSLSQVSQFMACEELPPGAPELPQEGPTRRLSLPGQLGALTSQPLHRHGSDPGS

SMILES | hERG current change (%, negative = inhibition) at 10uM
O=C(CNC(=O)c1ccco1)N/N=C/c1cccs1 | 14.9%
COc1ccc(C2=NOC3(CC(=O)N(c4ccc(C)cc4)C3=O)C2)c(OC)c1 (stereo not shown) | 4.08%
c1ccc(CN2CCC(Nc3nc(-c4cccs4)nc4ccccc34)CC2)cc1 | -59.9%
O=C(CSc1ccccc1)Nc1ccc(N2CCN(c3ccccc3)CC2)c(F)c1 | 10.9%
N#CC1=C(N)N(c2ccccc2)C(c2cccc([N+](=O)[O-])c2)C1(C#N)C#N (stereo not shown) | -29.6%
O=C(CNC(=O)c1ccco1)Nc1ccc(OC(F)F)cc1 | 19.6%
CC1CCCCN1S(=O)(=O)c1ccc(-n2cnnn2)cc1 (stereo not shown) | -50.1%
O=C(O)CNC(=O)c1ccccc1Br | 9.63%
CSC(=Nc1ccccc1)Nc1ccccc1 | -15.8%
COc1cccc(-c2cc(C(=O)N3CCN(Cc4ccccc4)CC3)no2)c1 | -15.7%
Cc1ccc(NC(=O)Nn2cnnc2)c(C)c1 | 1.62%
Cc1ccc(C2(CCNCc3ccco3)CCOC(C(C)C)C2)cc1 (stereo not shown) | -35.6%
CCOc1ccc(-n2c(CC)nc3ccccc3c2=O)cc1 | 1.33%
Cc1c(NC(=O)CSc2n[nH]c(-c3ccccc3)n2)c(=O)n(-c2ccccc2)n1C | 3.93%
Cc1ccc(S(=O)(=O)NCCCNc2ccc([N+](=O)[O-])cc2)cc1 | -65.2%
O=C(NCCC1CCCCN1S(=O)(=O)c1cccs1)C(=O)Nc1ccc(F)cc1 (stereo not shown) | -6.79%
Cc1sc2ncnc(N3CCN(Cc4ccccc4)CC3)c2c1-c1ccccc1 | -34.8%
CCOc1ccc(Nc2nc(N)nc(CSC(=S)N3CCOCC3)n2)cc1 | -2%
CCCCCCOC(=O)C(C#N)c1nc2ccccc2nc1N1CCCCC1 (stereo not shown) | 1.37%
COc1cccc(SCC(=O)N2CCN(c3ccccc3)CC2)c1 | -1.23%

SMILES | hERG current change (%, negative = inhibition) at 10uM
COc1cc(OC)cc(C(=O)N[C@H](C(=O)Nc2cccc(S(=O)(=O)N3CCCC3)c2)C(C)C)c1 | 2.47%
O=C(O)COCC(=O)Nc1ccc(OCCc2ccccc2)cc1 | 11.8%
C=CCn1c(SCc2cccc(OC)c2)nnc1-c1ccncc1 | -15.5%
Cc1ccc(NC(=O)CCCCCN2C(=O)[C@@H]3Cc4ccccc4CN3C2=O)cc1 | -12.1%
Cc1ccccc1-c1nc(CN2CCC(C(=O)NC3CC3)CC2)c(C)o1 | -33%
CCN(CC)C1CCN(C(=O)c2ccc(OC3CCN(CCc4ccccc4)CC3)cc2)C1 (stereo not shown) | 2.06%
O=C(COc1ccc(F)cc1)N(Cc1cccs1)C1CCS(=O)(=O)C1 (stereo not shown) | -33.4%
CCN(Cc1ccccc1)C(=O)CCc1nnc(CCCc2ccccc2)o1 | 21.1%
CC(NCC1(N2CCOCC2)CCCCC1)C(=O)Nc1ccc(Cl)cc1Cl.O=C(O)C(=O)O (stereo not shown) | -74.6%
O=C(CSCc1ccc([N+](=O)[O-])cc1)NC1CCCCCC1 | -50.8%
CCCc1nn(C)c2c(=O)[nH]c(-c3cc(S(=O)(=O)N(CCO)CCO)ccc3OCC)nc12 | 0.59%
CCCCn1c(-c2cccc(C)c2)nc2cc3[nH]c(=O)c(C(C)C)nc3cc21 | 0.235%
Cc1ccc(S(=O)(=O)N(C)C)cc1NC(=O)C(C)OC(=O)C1CCCC1 (stereo not shown) | -61.2%
CN1C(=O)c2c(sc3c2CC(C)(C)SC3)N2CCN=C12.Cl | -72.6%
Cc1cc(C)n(-c2nc(NC(C)(C)C)nc(NC(C)(C)C)n2)n1 | -6.46%
CN(Cc1ccccc1)C(=O)c1ccc2c(c1)OCCO2 | 5.55%
O=c1oc2cc(S(=O)(=O)NCCCO)ccc2c2ccc(S(=O)(=O)NCCCO)cc12 | 16.1%
CCOc1ccc(CC(=O)N2CCN=C2SCc2ccc([N+](=O)[O-])cc2)cc1 | 5.05%
CC(C)Cn1cnc2c(c(-c3ccccc3)c(-c3ccccc3)n2Cc2ccco2)c1=N | -73.3%
Clc1ccc2noc(-c3ccccc3)c2c1 | 7.67%

SMILES | hERG current change (%, negative = inhibition) at 10uM
O=C(NCCCn1ccnc1)/C(=C\c1cccs1)NC(=O)c1cccs1 | -62%
Cc1ccc(C)c(N/C(N)=N/c2nc(C)cc(C)n2)c1 | -34.2%
CCOC(=O)N1CCN(Cc2nc(-c3ccc(OC)cc3)no2)CC1 | -4.74%
CCOC(=O)C1CCCN(CCC(=O)Nc2ccc(C)c(C)c2)C1.Cl (stereo not shown) | -44.8%
COc1ccc(N2CCN(C(=O)c3ccc(F)cc3)CC2)c([N+](=O)[O-])c1 | -70.1%
CCCOc1ccc(C(=O)N2CCCc3ccccc32)cc1 | -26%
FC(F)(F)c1nc(SCc2ccc(Cl)cc2Cl)n[nH]1 | -0.342%
O=C(c1ccc(F)cc1)N1CCN(C2=NS(=O)(=O)c3ccccc32)CC1 | -15.8%
Clc1ccc(OCc2nc(-c3ccccn3)n[nH]2)cc1 | -55.6%
CCCOc1ccc(C(=O)OCCN(CC)CC)cc1N.Cl | -51.9%
CCCCc1ccc(S(=O)(=O)N2CCN(C(=O)c3ccco3)CC2)cc1 | -66.5%
CC1(C)CC(=O)c2cc(C(=O)N3CCCC(C)(C)C3)c(=O)n(-c3ccccc3)c2C1 | 11.5%
O=C(Cn1c(=O)cnc2ccccc21)N1CCCc2ccccc21 | 10.8%
CCOc1ccccc1N(CC(=O)NC(C)(C)C)C(=O)Cn1nnc(-c2ccc(C)o2)n1 | -16%
CO/N=C/C(C#N)=C/c1cc(C(=O)c2ccccc2)cn1C | 18.4%
CCOc1ccc2nc(N3CCC(C(=O)N4CCN(C5CCCCC5)CC4)CC3)sc2c1 | -46.1%
CC(OC(=O)C1CCCC1)C(=O)Nc1ncc(Cl)cc1Cl (stereo not shown) | -2.36%
O=C(Nc1ccc2c(c1)OCCO2)C1CCN(C(=O)c2ccc([N+](=O)[O-])cc2)CC1 | -65.6%
